PubChem BioAssay
Several values for one entry are separate records, joined by “and”; a condition that tells them apart may be missing. Equal values may be shown once. Records with an inconclusive call do not appear. Activity calls are given as the source filed them.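 How the source made its calls, unless noted: active means normalized viability below 100% at a tested concentration; inactive means the rest.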

Tests used:
[1] = SU-DIPG-VI glioma cell viability, MIPE4.0 library, CellTiter-Glo luminescence, qHTS (AID 1347066; cut-off not given, nearly all actives have AC50 up to about 30 µM;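 further: cells exposed to compound for 48 hours before readout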); conditions: CellTiter-Glo ATP luminescence
[2] = JHH-DIPG-1 glioma cell viability, MIPE5.0 library, CellTiter-Glo luminescence, qHTS (AID 1347067; cut-off not given, nearly all actives have AC50 up to about 26 µM;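 further: cells exposed to compound for 48 hours before readout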); conditions: JHH-DIPG-1 glioma viability, CellTiter-Glo ATP luminescence
[3] = SU-DIPG-XXV glioma cell viability, MIPE5.0 library, qHTS (AID 1347068; cut-off not given, nearly all actives have IC50 up to about 30 µM;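 on IC50: cells exposed to compound for 48 hours before viability readout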)
[4] = sensitizers of A549 cells to miR-34 induction, primary screen, imaging, A549 dox-inducible miR-34, nuclei and caspase counts (AID 1347080;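 active means compounds whose cell count with miR-34 switched on is under 0.7 times the count with it off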); conditions: A549 miR-34 inducible, Hoechst nuclei count, 48 h
[5] = phospholipid biosynthesis inhibitors in animal cells, primary screen, cell-based, LOPAC library, screen 4 (AID 1347384; call rule not given here); conditions: phospholipid biosynthesis inhibition screen, at 10 µM
[6] = survival rescue of mitochondrial mutant cells in low glucose, primary screen, MELAS cybrids, Rieske KO mouse fibroblasts, CellTiter-Glo (AID 1508586;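 active means mean z-score across replicates of 1.96 or higher in either the MELAS or the Rieske mutant cell line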;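 further: z relative to plate mean and SD of compound and empty wells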)
[7] = molecular target: NAD(+) hydrolase SARM1 (Homo sapiens) (UniProt Q6SZW1); experiment: SARM1 TIR NADase inhibitors, cell lysate, NAD-Glo luminescence (AID 1508614;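 active means compound whose remaining NAD level is above about 45 nM, limit read from the data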); conditions: SAM-TIR HEK293T lysate NADase, at 1 µM, stronger effect = higher value
[8] = viability rescue of complex I mutant cybrids, primary screen, cell-based, galactose medium, ATP luminescence (AID 1645843;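 active means z-score of at least 1.8 in each of two replicates, scored against plate mean and spread of sample wells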;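 further: positive z means more ATP and so rescue of galactose-driven cybrid death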); conditions: complex I mutant cybrid cells, 72 h, stronger effect = higher value
[9] = molecular target: Mitogen-activated protein kinase 7 (Homo sapiens) (UniProt Q13164); experiment: ERK5 transactivation activators in reporter cells, primary screen, cell-based, HTS (AID 1508626;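 active means luciferase signal above three times the same-plate solvent-only control wells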;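 further: luciferase driven by Gal4-ERK5 fusion binding five Gal4 sites before minimal TATA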); conditions: HeLa Gal4-ERK5 transactivation, 18 h, at 5 µM, stronger effect = higher value
[10] = viability loss in pontine glioma line – cell-based, SU-DIPG-XXV, MIPE5.0, CellTiter-Glo, qHTS, dose response (AID 1347065; cut-off not given, nearly all actives have AC50 up to about 26 µM;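 further: cells exposed to compound for 48 hours before ATP readout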); conditions: CellTiter-Glo ATP luminescence
[11] = modifiers of HSF1 nuclear foci, imaging, Selleck Cancer Library (AID 1347162; in the data active means plate-normalised HSF1 focus index below about 0.46); conditions: human cells, at 10 µM; SSMD: measured here: HSF1 foci SSMD mean; cell count: measured here: cell number; plate-normalised HSF1 focus index: stronger effect = lower value
[12] = ovarian cancer cell viability with rucaparib, profiling panel, oncology-focused library, rucaparib conditional (AID 1508598); conditions: patient-derived ovarian cancer cells, CellTiter-Glo viability, 144 h, stronger effect = lower value
[13] = stronger effect = lower value, cell number ratio, induced over uninduced
[14] = measured here: relative caspase fold change +Dox/-Dox
[15] = measured here: total cells with miR-34 induction, stronger effect = lower value
[16] = measured here: total cells without miR-34 induction
[17] = MELAS cybrid survival, CellTiter-Glo 48 h, stronger effect = higher value
[18] = Rieske KO mouse fibroblast survival, CellTiter-Glo 72 h
[19] = at 0.000305 µM, OCI-C5x cells, with rucaparib 10 µM, 100% = cells with rucaparib alone
[20] = at 0.000305 µM, OCI-C5x cells, without rucaparib
[21] = at 0.000305 µM, OCI-P5x cells, with rucaparib 20 µM, 100% = cells with rucaparib alone
[22] = at 0.000305 µM, OCI-P5x cells, without rucaparib
[23] = at 0.00122 µM, OCI-C5x cells, with rucaparib 10 µM, 100% = cells with rucaparib alone
[24] = at 0.00122 µM, OCI-C5x cells, without rucaparib
[25] = at 0.00122 µM, OCI-P5x cells, with rucaparib 20 µM, 100% = cells with rucaparib alone
[26] = at 0.00122 µM, OCI-P5x cells, without rucaparib
[27] = at 0.00488 µM, OCI-C5x cells, with rucaparib 10 µM, 100% = cells with rucaparib alone
[28] = at 0.00488 µM, OCI-C5x cells, without rucaparib
[29] = at 0.00488 µM, OCI-P5x cells, with rucaparib 20 µM, 100% = cells with rucaparib alone
[30] = at 0.00488 µM, OCI-P5x cells, without rucaparib
[31] = at 0.0195 µM, OCI-C5x cells, with rucaparib 10 µM, 100% = cells with rucaparib alone
[32] = at 0.0195 µM, OCI-C5x cells, without rucaparib
[33] = at 0.0195 µM, OCI-P5x cells, with rucaparib 20 µM, 100% = cells with rucaparib alone
[34] = at 0.0195 µM, OCI-P5x cells, without rucaparib
[35] = at 0.0781 µM, OCI-C5x cells, with rucaparib 10 µM, 100% = cells with rucaparib alone
[36] = at 0.0781 µM, OCI-C5x cells, without rucaparib
[37] = at 0.0781 µM, OCI-P5x cells, with rucaparib 20 µM, 100% = cells with rucaparib alone
[38] = at 0.0781 µM, OCI-P5x cells, without rucaparib
[39] = at 0.313 µM, OCI-C5x cells, with rucaparib 10 µM, 100% = cells with rucaparib alone
[40] = at 0.313 µM, OCI-C5x cells, without rucaparib
[41] = at 0.313 µM, OCI-P5x cells, with rucaparib 20 µM, 100% = cells with rucaparib alone
[42] = at 0.313 µM, OCI-P5x cells, without rucaparib
[43] = at 1.25 µM, OCI-C5x cells, with rucaparib 10 µM, 100% = cells with rucaparib alone
[44] = at 1.25 µM, OCI-C5x cells, without rucaparib
[45] = at 1.25 µM, OCI-P5x cells, with rucaparib 20 µM, 100% = cells with rucaparib alone
[46] = at 1.25 µM, OCI-P5x cells, without rucaparib
[47] = at 5 µM, OCI-C5x cells, with rucaparib 10 µM, 100% = cells with rucaparib alone
[48] = at 5 µM, OCI-C5x cells, without rucaparib
[49] = at 5 µM, OCI-P5x cells, with rucaparib 20 µM, 100% = cells with rucaparib alone
[50] = at 5 µM, OCI-P5x cells, without rucaparib

Mitogen-activated protein kinase 7 (Homo sapiens), sequence (Q13164 whole entry, looked up, the tested form may be a part): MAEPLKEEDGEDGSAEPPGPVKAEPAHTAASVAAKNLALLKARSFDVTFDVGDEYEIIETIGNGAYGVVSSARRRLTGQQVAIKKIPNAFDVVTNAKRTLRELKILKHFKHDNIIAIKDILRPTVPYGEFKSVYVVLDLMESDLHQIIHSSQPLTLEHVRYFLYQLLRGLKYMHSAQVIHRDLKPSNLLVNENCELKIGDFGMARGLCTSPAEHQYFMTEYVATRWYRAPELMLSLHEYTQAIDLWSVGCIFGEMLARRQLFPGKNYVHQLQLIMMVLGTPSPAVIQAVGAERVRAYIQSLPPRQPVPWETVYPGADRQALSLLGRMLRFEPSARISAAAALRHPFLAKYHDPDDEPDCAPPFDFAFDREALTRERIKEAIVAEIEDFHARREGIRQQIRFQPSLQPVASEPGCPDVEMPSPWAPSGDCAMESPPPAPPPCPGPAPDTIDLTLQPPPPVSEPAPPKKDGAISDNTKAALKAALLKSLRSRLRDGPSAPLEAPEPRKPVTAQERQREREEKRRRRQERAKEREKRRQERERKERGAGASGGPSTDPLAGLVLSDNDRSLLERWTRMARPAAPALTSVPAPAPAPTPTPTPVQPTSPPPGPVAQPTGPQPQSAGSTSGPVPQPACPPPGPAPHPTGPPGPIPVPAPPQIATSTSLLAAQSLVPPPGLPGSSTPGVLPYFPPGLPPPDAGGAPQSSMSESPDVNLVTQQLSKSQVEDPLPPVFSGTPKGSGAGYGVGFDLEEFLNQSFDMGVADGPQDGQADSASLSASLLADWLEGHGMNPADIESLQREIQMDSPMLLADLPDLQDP
NAD(+) hydrolase SARM1 (Homo sapiens), sequence (Q6SZW1 whole entry, looked up): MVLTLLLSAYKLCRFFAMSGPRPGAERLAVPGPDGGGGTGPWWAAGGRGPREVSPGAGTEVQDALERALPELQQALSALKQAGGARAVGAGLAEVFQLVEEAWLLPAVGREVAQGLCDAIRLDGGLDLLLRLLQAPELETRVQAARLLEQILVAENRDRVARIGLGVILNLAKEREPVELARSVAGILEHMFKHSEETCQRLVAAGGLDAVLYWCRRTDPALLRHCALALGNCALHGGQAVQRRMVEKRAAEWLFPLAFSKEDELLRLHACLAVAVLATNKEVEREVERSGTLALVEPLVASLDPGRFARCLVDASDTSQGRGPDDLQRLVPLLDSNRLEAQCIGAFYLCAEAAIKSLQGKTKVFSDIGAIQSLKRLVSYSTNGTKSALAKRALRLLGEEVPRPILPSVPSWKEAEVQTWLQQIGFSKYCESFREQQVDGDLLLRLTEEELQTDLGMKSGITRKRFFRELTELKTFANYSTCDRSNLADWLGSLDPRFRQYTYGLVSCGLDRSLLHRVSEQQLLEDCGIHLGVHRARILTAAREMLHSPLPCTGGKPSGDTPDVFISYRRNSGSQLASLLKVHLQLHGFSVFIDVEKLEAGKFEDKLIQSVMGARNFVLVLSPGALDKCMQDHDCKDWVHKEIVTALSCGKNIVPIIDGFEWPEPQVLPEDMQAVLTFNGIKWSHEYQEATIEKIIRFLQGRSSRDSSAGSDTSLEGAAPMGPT

C[C@H]1O[C@@H](n2cc(F)c(=O)[nH]c2=O)[C@H](O)[C@@H]1O
inactive: outcome [1] | outcome [2] | outcome [3] | fold change [4, 13] 1.04 and 0.788 | outcome [5] | z-score [6, 17] 0.0159 | remaining NAD [7] 10 nM | z-score [8] 0.64 and -0.08
0.632 and 1.14: fold change [4, 14]
3620 and 3400: cell count [4, 15]
-0.832: z-score [6, 18]
3490 and 4310: cell count [4, 16]

C/C=C(/C(=C/C)c1ccc(O)cc1)c1ccc(O)cc1
-1.14: z-score [6, 18]
8160 and 11500: cell count [4, 16]
inactive: outcome [1] | fold change [4, 13] 0.888 and 0.901 | z-score [6, 17] -1.21 | remaining NAD [7] 10 nM | luciferase signal [9] 72 AU
active: AC50 [2] 20.9 µM | IC50 [3] 23.5 µM
1.32 and 1.91: fold change [4, 14]
7250 and 10300: cell count [4, 15]

O=C1N(c2ccccc2)c2ccccc2C1(Cc1ccncc1)Cc1ccncc1
10000 and 7730 and 7820: cell count [4, 15]
9180 and 9540 and 7860: cell count [4, 16]
1.28 and 1.84 and 1.46: fold change [4, 14]
inactive: outcome [1] | outcome [2] | outcome [3] | fold change [4, 13] 1.1 and 0.81 and 0.995 | outcome [5] | z-score [8] -0.165 and 0.43 and -0.3

O=C1CCc2cc(OCCCCc3nnnn3C3CCCCC3)ccc2N1
inactive: outcome [10] | outcome [2] | outcome [5] | z-score [6, 17] -0.457 and 0.645 | remaining NAD [7] 10 nM | luciferase signal [9] 96 AU | z-score [8] -1.27 and -0.71
0.52 and 0.278: z-score [6, 18]

CCc1c2c(nc3ccc(OC(=O)N4CCC(N5CCCCC5)CC4)cc13)-c1cc3c(c(=O)n1C2)COC(=O)[C@]3(O)CC
-0.882 and -1.55: z-score [6, 18]
2270 and 2120 and 2140: cell count [4, 16]
1660 and 2170 and 2350: cell count [4, 15]
-0.515: SSMD [11]
inactive: outcome [1] | fold change [4, 13] 0.732 and 1.02 and 1.1 | plate-normalised HSF1 focus index [11] 0.983 | z-score [6, 17] -0.914 and -2.14 | viability [12, 19] 118% | viability [12, 20] 117% | viability [12, 21] 102% | viability [12, 22] 105% | viability [12, 23] 121% | viability [12, 24] 124% | viability [12, 25] 104% | viability [12, 26] 105% | viability [12, 27] 107% | viability [12, 28] 112% | viability [12, 29] 108% | viability [12, 30] 106% | viability [12, 31] 115% | viability [12, 32] 124% | viability [12, 33] 101% | viability [12, 34] 105% | viability [12, 35] 115% | viability [12, 36] 109% | viability [12, 38] 102% | viability [12, 40] 106% | remaining NAD [7] 10 nM | z-score [8] -1.4 and -0.58
1.79 and 1.27 and 1.62: fold change [4, 14]
active: AC50 [2] 23.5 µM | viability [12, 37] 89.3% | viability [12, 39] 94% | viability [12, 41] 81.1% | viability [12, 42] 89.6% | viability [12, 43] 70.2% | viability [12, 44] 87% | viability [12, 45] 64.9% | viability [12, 46] 57.1% | viability [12, 47] 50.5% | viability [12, 48] 36.9% | viability [12, 49] 34.4% | viability [12, 50] 21.1%
7510: cell count [11]

COc1ncnc(NS(=O)(=O)c2ccc(N)cc2)c1OC
0.678 and -1.38: z-score [6, 18]
0.874 and 2.12 and 1.28: fold change [4, 14]
inactive: outcome [1] | outcome [2] | outcome [3] | fold change [4, 13] 0.905 and 0.917 and 0.89 | z-score [6, 17] 0.681 and -0.67 | remaining NAD [7] 10 nM | z-score [8] -0.18
9490 and 11800 and 9350: cell count [4, 15]
10500 and 12900: cell count [4, 16]

O=C(NC(Cc1cc(=O)[nH]c2ccccc12)C(=O)O)c1ccc(Cl)cc1 (configuration not stated)
0.648 and -0.845 and -0.0622: z-score [6, 18]
9400 and 10800: cell count [4, 16]
0.965 and 1.15: fold change [4, 14]
inactive: outcome [1] | outcome [2] | outcome [3] | fold change [4, 13] 0.898 and 0.888 | z-score [6, 17] -0.219 and -0.0914 and 0.278 | remaining NAD [7] 10 nM | luciferase signal [9] 40 AU | z-score [8] 0.47
8440 and 9630: cell count [4, 15]

CCC(C)n1ncn(-c2ccc(N3CCN(c4ccc(OC[C@H]5CO[C@](Cn6cncn6)(c6ccc(Cl)cc6Cl)O5)cc4)CC3)cc2)c1=O (some centres not stated)
inactive: outcome [1] | outcome [2] | outcome [3] | plate-normalised HSF1 focus index [11] 1.11 | viability [12, 19] 118% | viability [12, 20] 110% | viability [12, 23] 118% | viability [12, 24] 100% | viability [12, 27] 122% | viability [12, 28] 105% | viability [12, 31] 127% | viability [12, 32] 116% | viability [12, 35] 126% | viability [12, 36] 119% | viability [12, 39] 131% | viability [12, 40] 118% | viability [12, 43] 131% | viability [12, 44] 126% | viability [12, 47] 135% | viability [12, 48] 123% | remaining NAD [7] 10 nM
6750: cell count [11]
active: viability [12, 21] 90.3% | viability [12, 22] 83% | viability [12, 25] 93.4% | viability [12, 26] 81.8% | viability [12, 29] 95.6% | viability [12, 30] 90.8% | viability [12, 33] 96.2% | viability [12, 34] 89.4% | viability [12, 37] 96.6% | viability [12, 38] 95.1% | viability [12, 41] 98.6% | viability [12, 42] 95.8% | viability [12, 45] 93.3% | viability [12, 46] 94.8% | viability [12, 49] 92.7% | viability [12, 50] 94.9%
2.18: SSMD [11]
